# Assay results taken from PubChem BioAssay (EPA / NIEHS).
# Calls of active or inactive are those of the source. How the source made its calls: active means hit-call score of the fitted dose curve at least 0.9, where 1 is the maximum; inactive means score below 0.9.
# Legend:
# Settings in all cases: mRNA level, 48 h; actives raise or lower the signal
# [1] = read-out: Tumor necrosis factor receptor superfamily member 6 (Homo sapiens) (UniProt P25445); assay: LTEA_HepaRG_FAS: Life Technologies and Expression Analysis (LTEA) Assay for Fas cell surface death receptor (FAS) using HepaRG (AID 2283447)
# Outline: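 FAS transcript level was measured by TaqMan qRT-PCR against three housekeeping genes after 48 h chemical exposure. Cells were HepaRG, 0.5% DMSO vehicle, with a top concentration of 100 uM and half-log dilutions over eight points, in duplicate.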
# [2] = read-out: Cyclin D2 (CCND2), CCND2 (gene 894); assay: LTEA_HepaRG_CCND2: Life Technologies and Expression Analysis (LTEA) Assay for Cyclin D2 (CCND2) using HepaRG (AID 2283449)
# Outline: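 Read-out is CCND2 mRNA level measured by qRT-PCR in human HepaRG liver cells and normalised to three housekeeping genes. Chemicals were applied for 48 h at up to 100 uM, with gain or loss fitted relative to 0.5% DMSO.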
# [3] = read-out: Cyclin Dependent Kinase Inhibitor 1A (CDKN1A), CDKN1A (gene 1026); assay: LTEA_HepaRG_CDKN1A: Life Technologies and Expression Analysis (LTEA) Assay for Cyclin Dependent Kinase Inhibitor 1A (CDKN1A) using HepaRG (AID 2283450)
# Outline: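 Expression quantified by Fluidigm qRT-PCR with ACTB, GAPDH and POLR2A normalization, fitted bidirectionally against 0.5% DMSO. Cells: HepaRG, plated 48 h then treated 48 h in serum-free induction medium, top concentration 100 uM with half-log dilutions.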
# [4] = read-out: Cyclin D1 (CCND1), CCND1 (gene 595); assay: LTEA_HepaRG_CCND1: Life Technologies and Expression Analysis (LTEA) Assay for Cyclin D1 (CCND1) using HepaRG (AID 2283451);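 on AC50: differentiated human HepaRG liver cells in serum-free induction medium; TaqMan qRT-PCR transcript level normalised to ACTB GAPDH and POLR2A housekeeping genes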
# Outline: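 Expression of CCND1 was quantified by qRT-PCR on Fluidigm arrays using ACTB, GAPDH and POLR2A as reference genes. HepaRG cultures, plated 48 h beforehand, were dosed for 48 h at up to 100 uM (half-log, 8 points) in 0.5% DMSO.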
# [5] = read-out: catalase (CAT), CAT (gene 847); assay: LTEA_HepaRG_CAT: Life Technologies and Expression Analysis (LTEA) Assay for catalase (CAT) using HepaRG (AID 2283452);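 on AC50: TaqMan qRT-PCR signal normalized to ACTB GAPDH and POLR2A housekeeping genes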
# Outline: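 Expression of CAT was quantified by TaqMan qRT-PCR with ACTB/GAPDH/POLR2A normalization after 48 h chemical exposure of HepaRG. Eight-point half-log series, top 100 uM, in 0.5% DMSO; gain or loss fitted against vehicle.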
# [6] = read-out: flavin-containing dimethylaniline monooxygenases 3 (FMO3), FMO3 (gene 2328); assay: LTEA_HepaRG_FMO3: Life Technologies and Expression Analysis (LTEA) Assay for flavin-containing dimethylaniline monooxygenases 3 (FMO3) using HepaRG (AID 2283453);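 further: differentiated human HepaRG liver cells in serum-free induction medium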
# Outline: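 Differentiated HepaRG cells in serum-free induction medium, exposed 48 h in duplicate to 8 half-log concentrations up to 100 uM in 0.5% DMSO. FMO3 mRNA by qRT-PCR, normalized to ACTB, GAPDH, POLR2A; bidirectional fit vs DMSO.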
# [7] = read-out: Cytochrome P450 (CYP1A1), CYP1A1 (gene 1543); assay: LTEA_HepaRG_CYP1A1: Life Technologies and Expression Analysis (LTEA) Assay for Cytochrome P450 (CYP1A1) using HepaRG (AID 2283454)
# Outline: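 CYP1A1 transcript levels measured by Fluidigm qRT-PCR against three housekeeping genes, 48 h after chemical dosing of human HepaRG cells (highest concentration 100 uM, half-log steps, 0.5% DMSO vehicle). Gain or loss of signal fitted relative to DMSO.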
# [8] = read-out: CFLAR gene, CFLAR (gene 8837); assay: LTEA_HepaRG_CFLAR: Life Technologies and Expression Analysis (LTEA) Assay for CFLAR gene using HepaRG (AID 2283455)
# Outline: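 HepaRG, 48 h exposure, 8-pt conc-response (100 uM top, half-log), 0.5% DMSO vehicle, duplicates. CFLAR expression by qRT-PCR; ACTB/GAPDH/POLR2A normalization; gain or loss fit vs DMSO baseline.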
# [9] = read-out: Forkhead box O1 (FOXO1), FOXO1 (gene 2308); assay: LTEA_HepaRG_FOXO1: Life Technologies and Expression Analysis (LTEA) Assay for Forkhead box O1 (FOXO1) using HepaRG (AID 2283456)
# Outline: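 Readout is FOXO1 transcript level by multiplexed qRT-PCR against three housekeeping genes, curve-fitted in both directions relative to 0.5% DMSO vehicle. Human HepaRG cultures received chemicals for 48 h, up to 100 uM in half-log steps.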
# [10] = read-out: growth arrest and DNA damage 45 (GADD45A), GADD45A (gene 1647); assay: LTEA_HepaRG_GADD45A: Life Technologies and Expression Analysis (LTEA) Assay for growth arrest and DNA damage 45 (GADD45A) using HepaRG (AID 2283458)
# Outline: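 Differentiated HepaRG cells exposed 48 h in serum-free induction medium to 8 concentrations, top 100 uM in half-log steps, 0.5% DMSO. GADD45A mRNA quantified by qRT-PCR, normalized to ACTB, GAPDH and POLR2A; bidirectional fit versus DMSO.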
# [11] = read-out: Forkhead box O3 (FOXO3), FOXO3 (gene 2309); assay: LTEA_HepaRG_FOXO3: Life Technologies and Expression Analysis (LTEA) Assay for Forkhead box O3 (FOXO3) using HepaRG (AID 2283459)
# Outline: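 HepaRG, 48 h post-dose; 8 conc., half-log from 100 uM, 0.5% DMSO, duplicates; serum-free induction medium. Readout: FOXO3 mRNA, TaqMan qRT-PCR, housekeeping-normalized. Bidirectional curve fit vs DMSO baseline.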
# [12] = read-out: ABC Transporter (ABCB1), ABCB1 (gene 5243); assay: LTEA_HepaRG_ABCB1: Life Technologies and Expression Analysis (LTEA) Assay for ABC Transporter (ABCB1) using HepaRG (AID 2283460)
# Outline: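 Expression of ABCB1 was quantified by qRT-PCR against three housekeeping genes after human HepaRG cultures received test chemicals for 48 hours. Concentrations spanned eight half-log steps topping at 100 uM in 0.5% DMSO; gain or loss of signal was fitted relative to vehicle.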
# [13] = read-out: growth arrest and DNA damage 45 (GADD45B), GADD45B (gene 4616); assay: LTEA_HepaRG_GADD45B: Life Technologies and Expression Analysis (LTEA) Assay for growth arrest and DNA damage 45 (GADD45B) using HepaRG (AID 2283461)
# Outline: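 Transcript level quantified by Fluidigm TaqMan qRT-PCR with three housekeeping genes for normalization, analyzed for up- or down-regulation against 0.5% DMSO. HepaRG cultures dosed 48 h at eight half-log concentrations up to 100 uM, duplicates.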
# [14] = read-out: ABC Transporter (ABCC3), ABCC3 (gene 8714); assay: LTEA_HepaRG_ABCC3: Life Technologies and Expression Analysis (LTEA) Assay for ABC Transporter (ABCC3) using HepaRG (AID 2283462)
# Outline: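 Transcript level by TaqMan qRT-PCR, normalised to three housekeeping genes, fitted in both directions relative to vehicle. Chemicals tested in duplicate at eight half-log concentrations up to 100 uM for 48 h on HepaRG cells (0.5% DMSO).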
# [15] = read-out: Fatty acid synthase (Homo sapiens) (UniProt P49327); assay: LTEA_HepaRG_FASN: Life Technologies and Expression Analysis (LTEA) Assay for Fatty Acid Synthase (FASN) using HepaRG (AID 2283448);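 on AC50: differentiated human HepaRG liver cells in serum-free induction medium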
# Outline: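 Differentiated HepaRG cells in serum-free induction medium exposed 48 h in duplicate to eight half-log concentrations, top 100 uM, 0.5% DMSO. FASN mRNA by qRT-PCR normalised to ACTB, GAPDH, POLR2A; bidirectional fit versus DMSO.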
# [16] = read-out: ABC Transporter (ABCB11), ABCB11 (gene 8647); assay: LTEA_HepaRG_ABCB11: Life Technologies and Expression Analysis (LTEA) Assay for ABC Transporter (ABCB11) using HepaRG (AID 2283463)
# Outline: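 ABCB11 transcript levels are read by Fluidigm TaqMan qRT-PCR after 48 h chemical treatment of human HepaRG cells. Concentrations span 100 uM downward in half-log steps with 0.5% DMSO; gain or loss is fitted against DMSO controls.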
# Chain of Fatty acid synthase (Homo sapiens) (P49327 whole entry, looked up): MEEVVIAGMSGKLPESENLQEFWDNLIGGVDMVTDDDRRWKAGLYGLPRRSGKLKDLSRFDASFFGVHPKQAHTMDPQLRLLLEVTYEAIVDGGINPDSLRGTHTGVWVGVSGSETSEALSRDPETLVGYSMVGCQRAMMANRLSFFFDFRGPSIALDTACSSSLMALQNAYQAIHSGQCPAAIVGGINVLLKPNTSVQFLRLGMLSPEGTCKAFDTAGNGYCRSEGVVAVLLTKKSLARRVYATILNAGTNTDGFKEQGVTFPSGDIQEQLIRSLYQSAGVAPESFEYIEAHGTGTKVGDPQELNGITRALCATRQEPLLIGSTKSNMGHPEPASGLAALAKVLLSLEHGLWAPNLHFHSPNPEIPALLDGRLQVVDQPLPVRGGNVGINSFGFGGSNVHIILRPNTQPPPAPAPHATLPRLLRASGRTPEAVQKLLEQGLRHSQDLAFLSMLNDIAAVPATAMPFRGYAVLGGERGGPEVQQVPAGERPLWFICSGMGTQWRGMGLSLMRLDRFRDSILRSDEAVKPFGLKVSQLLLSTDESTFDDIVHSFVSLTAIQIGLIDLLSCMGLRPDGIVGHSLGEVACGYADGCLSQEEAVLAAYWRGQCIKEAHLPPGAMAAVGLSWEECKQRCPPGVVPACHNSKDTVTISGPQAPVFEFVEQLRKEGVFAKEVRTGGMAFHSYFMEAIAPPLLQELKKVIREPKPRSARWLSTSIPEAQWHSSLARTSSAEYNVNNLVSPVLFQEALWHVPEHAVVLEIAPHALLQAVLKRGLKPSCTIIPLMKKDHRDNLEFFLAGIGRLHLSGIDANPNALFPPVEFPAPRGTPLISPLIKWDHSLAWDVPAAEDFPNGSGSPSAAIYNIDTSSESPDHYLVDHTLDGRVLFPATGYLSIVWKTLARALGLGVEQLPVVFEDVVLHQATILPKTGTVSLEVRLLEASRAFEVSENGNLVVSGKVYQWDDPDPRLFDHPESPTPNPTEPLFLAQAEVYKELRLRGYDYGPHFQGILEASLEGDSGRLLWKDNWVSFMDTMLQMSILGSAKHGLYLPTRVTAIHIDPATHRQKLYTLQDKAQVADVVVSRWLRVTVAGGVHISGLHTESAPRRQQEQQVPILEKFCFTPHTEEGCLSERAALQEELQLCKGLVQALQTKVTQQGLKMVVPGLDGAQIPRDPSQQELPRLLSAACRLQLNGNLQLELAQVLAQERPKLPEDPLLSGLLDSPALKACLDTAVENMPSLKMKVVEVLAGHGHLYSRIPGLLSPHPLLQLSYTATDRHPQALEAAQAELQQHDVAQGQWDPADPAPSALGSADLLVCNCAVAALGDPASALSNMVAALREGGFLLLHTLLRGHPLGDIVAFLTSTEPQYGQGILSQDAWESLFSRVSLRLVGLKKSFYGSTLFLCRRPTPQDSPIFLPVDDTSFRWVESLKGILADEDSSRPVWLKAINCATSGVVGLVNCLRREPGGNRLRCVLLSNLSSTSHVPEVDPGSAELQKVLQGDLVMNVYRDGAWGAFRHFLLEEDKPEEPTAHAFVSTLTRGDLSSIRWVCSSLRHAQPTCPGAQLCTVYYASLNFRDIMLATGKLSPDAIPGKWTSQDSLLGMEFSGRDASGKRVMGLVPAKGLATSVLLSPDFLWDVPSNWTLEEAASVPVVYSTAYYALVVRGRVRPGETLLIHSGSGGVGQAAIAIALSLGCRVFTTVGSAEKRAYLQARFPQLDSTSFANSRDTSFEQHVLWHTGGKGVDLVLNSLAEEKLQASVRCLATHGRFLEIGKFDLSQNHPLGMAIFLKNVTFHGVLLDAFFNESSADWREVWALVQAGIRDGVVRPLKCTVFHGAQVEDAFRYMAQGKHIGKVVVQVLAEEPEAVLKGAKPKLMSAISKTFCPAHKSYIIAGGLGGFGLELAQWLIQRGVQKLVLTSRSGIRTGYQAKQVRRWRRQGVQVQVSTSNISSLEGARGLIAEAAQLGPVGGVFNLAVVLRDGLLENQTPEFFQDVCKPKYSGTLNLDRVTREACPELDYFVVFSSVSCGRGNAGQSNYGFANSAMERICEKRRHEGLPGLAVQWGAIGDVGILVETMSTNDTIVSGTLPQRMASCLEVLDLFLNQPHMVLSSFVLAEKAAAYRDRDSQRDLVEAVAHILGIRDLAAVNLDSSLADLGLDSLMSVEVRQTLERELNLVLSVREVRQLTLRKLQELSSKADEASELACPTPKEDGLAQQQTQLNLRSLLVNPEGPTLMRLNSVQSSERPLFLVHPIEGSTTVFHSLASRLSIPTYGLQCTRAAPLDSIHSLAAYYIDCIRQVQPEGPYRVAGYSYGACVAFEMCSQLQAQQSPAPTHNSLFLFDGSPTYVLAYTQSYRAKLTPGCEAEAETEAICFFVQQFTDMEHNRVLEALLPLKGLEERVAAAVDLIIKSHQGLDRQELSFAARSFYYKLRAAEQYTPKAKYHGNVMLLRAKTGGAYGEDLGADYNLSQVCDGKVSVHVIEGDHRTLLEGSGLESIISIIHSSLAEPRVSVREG
structure (smiles),measurement,setting,value
CCOC(=O)NCCOc1ccc(Oc2ccccc2)cc1,AC50,[1],85.4 µM (active)
same,outcome,[2],inactive
same,AC50,[3],83.4 µM (active)
same,outcome,[4],inactive
same,AC50,[5],89.3 µM (active)
same,AC50,[6],96 µM (active)
same,AC50,[7],50 µM (active)
same,outcome,[8],inactive
same,AC50,[9],88.5 µM (active)
same,AC50,[10],79.5 µM (active)
same,outcome,[11],inactive
same,AC50,[12],84.4 µM (active)
same,outcome,[13],inactive
same,outcome,[14],inactive
OB(O)O,outcome,[1],inactive
same,outcome,[15],inactive
same,outcome,[2],inactive
same,outcome,[3],inactive
same,outcome,[4],inactive
same,outcome,[5],inactive
same,outcome,[7],inactive
same,outcome,[8],inactive
same,outcome,[9],inactive
same,outcome,[10],inactive
same,outcome,[11],inactive
same,outcome,[12],inactive
same,outcome,[13],inactive
same,outcome,[14],inactive
same,outcome,[16],inactive
CCCN(CCC)c1c([N+](=O)[O-])cc(C(F)(F)F)c(N)c1[N+](=O)[O-],outcome,[1],inactive
same,outcome,[3],inactive
same,outcome,[4],inactive
same,outcome,[5],inactive
same,AC50,[7],9.51 µM (active)
same,outcome,[8],inactive
same,outcome,[9],inactive
same,outcome,[10],inactive
same,AC50,[11],50 µM (active)
same,AC50,[12],18 µM (active)
same,outcome,[13],inactive
same,outcome,[14],inactive
same,AC50,[16],22 µM (active)
N#CSCSc1nc2ccccc2s1,outcome,[1],inactive
same,AC50,[15],68.3 µM (active)
same,outcome,[2],inactive
same,outcome,[3],inactive
same,outcome,[4],inactive
same,outcome,[5],inactive
same,AC50,[7],49.4 µM (active)
same,outcome,[8],inactive
same,outcome,[9],inactive
same,outcome,[10],inactive
same,outcome,[11],inactive
same,outcome,[12],inactive
same,outcome,[13],inactive
same,outcome,[14],inactive
same,AC50,[16],63.3 µM (active)
O=C(O)C1(C(=O)Nc2ccc(Cl)cc2Cl)CC1,outcome,[1],inactive
same,outcome,[3],inactive
same,AC50,[4],83.3 µM (active)
same,AC50,[5],77.4 µM (active)
same,AC50,[7],50 µM (active)
same,outcome,[8],inactive
same,outcome,[9],inactive
same,AC50,[10],80.7 µM (active)
same,outcome,[11],inactive
same,AC50,[12],50 µM (active)
same,outcome,[13],inactive
same,outcome,[14],inactive
CCC(C)OC(=O)N1CCCCC1CCO (stereo unspecified),outcome,[1],inactive
same,outcome,[2],inactive
same,outcome,[3],inactive
same,outcome,[4],inactive
same,outcome,[5],inactive
same,AC50,[7],64 µM (active)
same,outcome,[8],inactive
same,outcome,[9],inactive
same,outcome,[10],inactive
same,outcome,[11],inactive
same,outcome,[12],inactive
same,outcome,[13],inactive
same,outcome,[14],inactive
same,outcome,[16],inactive
CCCOC(=O)c1ccc(C(=O)OCCC)nc1,outcome,[1],inactive
same,outcome,[2],inactive
same,outcome,[3],inactive
same,outcome,[4],inactive
same,outcome,[5],inactive
same,AC50,[7],24.8 µM (active)
same,outcome,[8],inactive
same,outcome,[9],inactive
same,outcome,[10],inactive
same,outcome,[11],inactive
same,outcome,[12],inactive
same,outcome,[13],inactive
same,outcome,[14],inactive
